# Source: the supplement of paper PMC4466140
# Assays:
# Experiment in all cases: SPOT peptide array binding signal intensity (averaged, normalized) (arbitrary units (background-subtracted, floor 0; scale differs between SH3 domains)); higher = stronger binding of the SH3 domain to the peptide
# AgAbp1 = target: AgAbp1
# Method in brief: (§1)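 Cellulose membranes carried synthetic 15-mer peptides with cysteines swapped for serines. These were incubated overnight at 4°C with 10 μg/ml of GST-fused SH3 domains from four yeast species in TBS-based blocking buffer. Binding signal, detected with anti-GST antibody and quantified in Genespotter, is the normalized, background-subtracted spot intensity averaged over replicates, in arbitrary units specific to each domain.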
# AgBbc1 = target: AgBbc1
# Method in brief: as §1
# AgBem1-D1 = target: AgBem1-D1
# Method in brief: as §1
# AgBzz1-D1 = target: AgBzz1-D1
# Method in brief: as §1
# AgBzz1-D2 = target: AgBzz1-D2
# Method in brief: as §1
# AgCyk3 = target: AgCyk3
# Method in brief: as §1
# AgFus1 = target: AgFus1
# Method in brief: as §1
# AgHof1 = target: AgHof1
# Method in brief: as §1
# AgHse1 = target: AgHse1
# Method in brief: as §1
# AgLsb1 = target: AgLsb1
# Method in brief: as §1
# AgLsb4 = target: AgLsb4
# Method in brief: as §1
# AgMyo5 = target: AgMyo5
# Method in brief: as §1
# AgNbp2 = target: AgNbp2
# Method in brief: as §1
# AgRvs167 = target: AgRvs167
# Method in brief: as §1
# AgSho1 = target: AgSho1
# Method in brief: as §1
# AgSla1-D1-D2 = target: AgSla1-D1-D2
# Method in brief: as §1
# AgSla1-D3 = target: AgSla1-D3
# Method in brief: as §1
# CaAbp1-D1 = target: CaAbp1-D1
# Method in brief: as §1
# CaAbp1-D2 = target: CaAbp1-D2
# Method in brief: as §1
# CaBbc1 = target: CaBbc1
# Method in brief: as §1
# CaBem1-D1 = target: CaBem1-D1
# Method in brief: as §1
# CaBzz1-D1 = target: CaBzz1-D1
# Method in brief: as §1
# CaBzz1-D2 = target: CaBzz1-D2
# Method in brief: as §1
# CaCyk3 = target: CaCyk3
# Method in brief: as §1
# CaFus1 = target: CaFus1
# Method in brief: as §1
# CaHof1 = target: CaHof1
# Method in brief: as §1
# CaHse1 = target: CaHse1
# Method in brief: as §1
# CaLsb1 = target: CaLsb1
# Method in brief: as §1
# CaLsb4 = target: CaLsb4
# Method in brief: as §1
# CaMyo5 = target: CaMyo5
# Method in brief: as §1
# CaNbp2 = target: CaNbp2
# Method in brief: as §1
# CaRvs167 = target: CaRvs167
# Method in brief: as §1
# CaRvs167-3 = target: CaRvs167-3
# Method in brief: as §1
# CaSho1 = target: CaSho1
# Method in brief: as §1
# CaSla1-D1-D2 = target: CaSla1-D1-D2
# Method in brief: as §1
# CaSla1-D3 = target: CaSla1-D3
# Method in brief: as §1
# ScAbp1 = target: ScAbp1
# Method in brief: as §1
# ScBbc1 = target: ScBbc1
# Method in brief: as §1
# ScBem1-D1 = target: ScBem1-D1
# Method in brief: as §1
# ScBzz1-D1 = target: ScBzz1-D1
# Method in brief: as §1
# ScBzz1-D2 = target: ScBzz1-D2
# Method in brief: as §1
# ScCyk3 = target: ScCyk3
# Method in brief: as §1
# ScFus1 = target: ScFus1
# Method in brief: as §1
# ScHof1 = target: ScHof1
# Method in brief: as §1
# ScHse1 = target: ScHse1
# Method in brief: as §1
# ScLsb1 = target: ScLsb1
# Method in brief: as §1
# ScLsb2 = target: ScLsb2
# Method in brief: as §1
# ScLsb3 = target: ScLsb3
# Method in brief: as §1
# ScLsb4 = target: ScLsb4
# Method in brief: as §1
# ScMyo3 = target: ScMyo3
# Method in brief: as §1
# ScMyo5 = target: ScMyo5
# Method in brief: as §1
# ScNbp2 = target: ScNbp2
# Method in brief: as §1
# ScPex13 = target: ScPex13
# Method in brief: as §1
# ScRvs167 = target: ScRvs167
# Method in brief: as §1
# ScSho1 = target: ScSho1
# Method in brief: as §1
# ScSla1-D1-D2 = target: ScSla1-D1-D2
# Method in brief: as §1
# ScSla1-D3 = target: ScSla1-D3
# Method in brief: as §1
# SpAbp1-D1 = target: SpAbp1-D1
# Method in brief: as §1
# SpBbc1 = target: SpBbc1
# Method in brief: as §1
# SpBzz1-D1 = target: SpBzz1-D1
# Method in brief: as §1
# SpBzz1-D2 = target: SpBzz1-D2
# Method in brief: as §1
# SpCyk3 = target: SpCyk3
# Method in brief: as §1
# SpHof1 = target: SpHof1
# Method in brief: as §1
# SpHof1-2 = target: SpHof1-2
# Method in brief: as §1
# SpHof1-3 = target: SpHof1-3
# Method in brief: as §1
# SpHse1 = target: SpHse1
# Method in brief: as §1
# SpLsb1 = target: SpLsb1
# Method in brief: as §1
# SpLsb4 = target: SpLsb4
# Method in brief: as §1
# SpMyo1 = target: SpMyo1
# Method in brief: as §1
# SpNbp2 = target: SpNbp2
# Method in brief: as §1
# SpPex13 = target: SpPex13
# Method in brief: as §1
# SpRvs167 = target: SpRvs167
# Method in brief: as §1
# SpSla1-D1-D2 = target: SpSla1-D1-D2
# Method in brief: as §1
# SpSla1-D3 = target: SpSla1-D3
# Method in brief: as §1
binder,measurement,setting,value
LPMNIQPDLPPRKIM,SPOT peptide array binding signal intensity,AgAbp1,11.5
same,SPOT peptide array binding signal intensity,AgBbc1,73.8
same,SPOT peptide array binding signal intensity,AgBem1-D1,263
same,SPOT peptide array binding signal intensity,AgBzz1-D1,≤ 0
same,SPOT peptide array binding signal intensity,AgBzz1-D2,5
same,SPOT peptide array binding signal intensity,AgCyk3,6
same,SPOT peptide array binding signal intensity,AgFus1,301
same,SPOT peptide array binding signal intensity,AgHof1,109
same,SPOT peptide array binding signal intensity,AgHse1,139
same,SPOT peptide array binding signal intensity,AgLsb1,904
same,SPOT peptide array binding signal intensity,AgLsb4,3030
same,SPOT peptide array binding signal intensity,AgMyo5,≤ 0
same,SPOT peptide array binding signal intensity,AgNbp2,152
same,SPOT peptide array binding signal intensity,AgRvs167,525
same,SPOT peptide array binding signal intensity,AgSho1,218
same,SPOT peptide array binding signal intensity,AgSla1-D1-D2,≤ 0
same,SPOT peptide array binding signal intensity,AgSla1-D3,2.5
same,SPOT peptide array binding signal intensity,CaAbp1-D1,63.5
same,SPOT peptide array binding signal intensity,CaAbp1-D2,59.5
same,SPOT peptide array binding signal intensity,CaBbc1,423
same,SPOT peptide array binding signal intensity,CaBem1-D1,42
same,SPOT peptide array binding signal intensity,CaBzz1-D1,290
same,SPOT peptide array binding signal intensity,CaBzz1-D2,98.2
same,SPOT peptide array binding signal intensity,CaCyk3,15
same,SPOT peptide array binding signal intensity,CaFus1,1460
same,SPOT peptide array binding signal intensity,CaHof1,≤ 0
same,SPOT peptide array binding signal intensity,CaHse1,224
same,SPOT peptide array binding signal intensity,CaLsb1,16.2
same,SPOT peptide array binding signal intensity,CaLsb4,7000
same,SPOT peptide array binding signal intensity,CaMyo5,60
same,SPOT peptide array binding signal intensity,CaNbp2,410
same,SPOT peptide array binding signal intensity,CaRvs167,1050
same,SPOT peptide array binding signal intensity,CaRvs167-3,0.5
same,SPOT peptide array binding signal intensity,CaSho1,799
same,SPOT peptide array binding signal intensity,CaSla1-D1-D2,409
same,SPOT peptide array binding signal intensity,CaSla1-D3,242
same,SPOT peptide array binding signal intensity,ScAbp1,16
same,SPOT peptide array binding signal intensity,ScBbc1,7.5
same,SPOT peptide array binding signal intensity,ScBem1-D1,1
same,SPOT peptide array binding signal intensity,ScBzz1-D1,13
same,SPOT peptide array binding signal intensity,ScBzz1-D2,10.5
same,SPOT peptide array binding signal intensity,ScCyk3,9
same,SPOT peptide array binding signal intensity,ScFus1,510
same,SPOT peptide array binding signal intensity,ScHof1,≤ 0
same,SPOT peptide array binding signal intensity,ScHse1,92
same,SPOT peptide array binding signal intensity,ScLsb1,362
same,SPOT peptide array binding signal intensity,ScLsb2,218
same,SPOT peptide array binding signal intensity,ScLsb3,5190
same,SPOT peptide array binding signal intensity,ScLsb4,3270
same,SPOT peptide array binding signal intensity,ScMyo3,14
same,SPOT peptide array binding signal intensity,ScMyo5,0.75
same,SPOT peptide array binding signal intensity,ScNbp2,348
same,SPOT peptide array binding signal intensity,ScPex13,234
same,SPOT peptide array binding signal intensity,ScRvs167,2170
same,SPOT peptide array binding signal intensity,ScSho1,682
same,SPOT peptide array binding signal intensity,ScSla1-D1-D2,192
same,SPOT peptide array binding signal intensity,ScSla1-D3,212
same,SPOT peptide array binding signal intensity,SpAbp1-D1,48
same,SPOT peptide array binding signal intensity,SpBbc1,≤ 0
same,SPOT peptide array binding signal intensity,SpBzz1-D1,362
same,SPOT peptide array binding signal intensity,SpBzz1-D2,5.5
same,SPOT peptide array binding signal intensity,SpCyk3,9.5
same,SPOT peptide array binding signal intensity,SpHof1,21.5
same,SPOT peptide array binding signal intensity,SpHof1-2,18.2
same,SPOT peptide array binding signal intensity,SpHof1-3,11
same,SPOT peptide array binding signal intensity,SpHse1,174
same,SPOT peptide array binding signal intensity,SpLsb1,160
same,SPOT peptide array binding signal intensity,SpLsb4,4630
same,SPOT peptide array binding signal intensity,SpMyo1,75
same,SPOT peptide array binding signal intensity,SpNbp2,59
same,SPOT peptide array binding signal intensity,SpPex13,42.5
same,SPOT peptide array binding signal intensity,SpRvs167,2340
same,SPOT peptide array binding signal intensity,SpSla1-D1-D2,2.5
same,SPOT peptide array binding signal intensity,SpSla1-D3,148
AAHKTKPSIPPKKVE,SPOT peptide array binding signal intensity,AgAbp1,1520
same,SPOT peptide array binding signal intensity,AgBbc1,≤ 0
same,SPOT peptide array binding signal intensity,AgBem1-D1,≤ 0
same,SPOT peptide array binding signal intensity,AgBzz1-D1,57.5
same,SPOT peptide array binding signal intensity,AgBzz1-D2,5.5
same,SPOT peptide array binding signal intensity,AgCyk3,≤ 0
same,SPOT peptide array binding signal intensity,AgFus1,≤ 0
same,SPOT peptide array binding signal intensity,AgHof1,20
same,SPOT peptide array binding signal intensity,AgHse1,≤ 0
same,SPOT peptide array binding signal intensity,AgLsb1,≤ 0
same,SPOT peptide array binding signal intensity,AgLsb4,≤ 0
same,SPOT peptide array binding signal intensity,AgMyo5,3.75
same,SPOT peptide array binding signal intensity,AgNbp2,≤ 0
same,SPOT peptide array binding signal intensity,AgRvs167,1
same,SPOT peptide array binding signal intensity,AgSho1,8
same,SPOT peptide array binding signal intensity,AgSla1-D1-D2,≤ 0
same,SPOT peptide array binding signal intensity,AgSla1-D3,3.25
same,SPOT peptide array binding signal intensity,CaAbp1-D1,2440
same,SPOT peptide array binding signal intensity,CaAbp1-D2,6290
same,SPOT peptide array binding signal intensity,CaBbc1,42
same,SPOT peptide array binding signal intensity,CaBem1-D1,≤ 0
same,SPOT peptide array binding signal intensity,CaBzz1-D1,257
same,SPOT peptide array binding signal intensity,CaBzz1-D2,243
same,SPOT peptide array binding signal intensity,CaCyk3,≤ 0
same,SPOT peptide array binding signal intensity,CaFus1,≤ 0
same,SPOT peptide array binding signal intensity,CaHof1,1.5
same,SPOT peptide array binding signal intensity,CaHse1,13.2
same,SPOT peptide array binding signal intensity,CaLsb1,≤ 0
same,SPOT peptide array binding signal intensity,CaLsb4,≤ 0
same,SPOT peptide array binding signal intensity,CaMyo5,1
